Data on eleven compounds can be found in PubChem BioAssay (EPA / NIEHS).

The structures appear in SMILES notation. Where “and” joins values, the source holds several entries; their conditions need not be identical. Equal entries are not always repeated. The source holds several records for some structures; these can differ, active in one and inactive in another. Calls of active or inactive are those of the source. The calls were made as follows: active = hit-call score of the fitted dose curve at least 0.9, where 1 is the maximum; inactive = score below 0.9.

Read-out in this test: CD69, CD69 (gene 969)
Briefly: BSK_IMphg_CD69: BioMAP Diversity Plus: IMphg Assay for CD69 Biomarker Activity (AID 2284257). To be noted: primary human endothelial cells with macrophages. How it is done:
BSK_IMphg is a cell-based, multiplexed-readout assay that uses venular endothelial cells and macrophages, a human vascular primary cell, with measurements taken at 24 hours after chemical dosing in a microplate: 96-well plate.BSK_IMphg_CD69 is an assay component measured in the BSK_IMphg assay. It measures CD69 antibody related to regulation of gene expression using ELISA technology.Data from the assay component BSK_IMphg_CD69 was analyzed at the endpoint, BSK_IMphg_CD69, in the positive analysis fitting direction relative to DMSO as the negative control and baseline of activity. Using a type of binding reporter, gain or loss-of-signal activity can be used to understand protein changes. To generalize the intended target to other relatable targets, this assay endpoint is annotated to the 'cytokine' intended target family, where the subfamily is 'inflammatory factor'.
The levels of cell surface (or secreted, indicated by the prefix "s") biomarker endpoints were measured by ELISA. Overt cytotoxicity to cells in confluent adherent cultures (all systems other than the BT system) was assessed by measuring total protein levels using sulforhodamine B (SRB) staining in parallel cultures at the time of biomarker measurements, indicated as SRB endpoints. For proliferation assays for adherent cell types, individual cell types are cultured at sub-confluence and relative cell numbers quantified by SRB staining at time points optimized for each system (48 h: 3C and CASM3C systems; 72 h: BT and HDF3CGF systems; 96 h: SAg system). SRB was performed by staining cells with 0.1% SRB after fixation with 10% TCA and reading wells at 560 nm.Viability and proliferation of PBMC (T cells) was quantified by Alamar Blue reduction for the SAg and BT systems. For PBMC viability (referred to as PBMC Cytotoxicity within the assay endpoint names), cells were plated (75,000/well in a 96-well plate) and then chemical samples added for 1 h before addition of activators, SEB and TSST-1 (20 ng/mL final concentration each). Cells were incubated for 90 h. Then, Alamar Blue (20 uL/well) (Invitrogen, Cat DAL1100) was added for 6 h, and the plates were read with a fluorescence microplate reader at 546/580 nm (excitation/emission). For PBMC proliferation, cells were plated and activated as above but incubated for only 16 h prior to addition of Alamar Blue. Plates were read after 6 h.
On to `O=C(O)C(F)(F)OC(F)(F)C(F)(F)OC(F)(F)C(F)(F)OC(F)(F)C(F)(F)C(F)(F)C(F)(F)F`, for which the AC50 (usually the concentration giving half of the maximal activity seen) was 40.2 µM (active) and 24.2 µM (active).
Same read-out and setting: as for `O=C(CC(=O)C(F)(F)C(F)(F)C(F)(F)F)c1cccs1`, the figure is 30 µM (active).
`OCC(F)(F)C(F)(F)C(F)(F)C(F)(F)C(F)(F)C(F)(F)C(F)(F)C(F)(F)C(F)(F)C(F)(F)C(F)(F)F`: the result was inactive.
Take `O=C(O)CCC(F)(F)C(F)(F)C(F)(F)C(F)(F)C(F)(F)C(F)(F)F`: the AC50 is 13.6 µM (active) and the result was inactive.
Turning to `O=P(O)(O)CCC(F)(F)C(F)(F)C(F)(F)C(F)(F)C(F)(F)C(F)(F)F`, the result was inactive.
The same measure, in the same setting: the same measure for `C=CC(=O)OCCC(F)(F)C(F)(F)C(F)(F)C(F)(F)C(F)(F)C(F)(F)C(F)(F)C(F)(F)F`: “inactive”.
Same read-out and setting: as for `CN(CCO)S(=O)(=O)C(F)(F)C(F)(F)C(F)(F)C(F)(F)C(F)(F)C(F)(F)C(F)(F)C(F)(F)F`, the entry is “inactive”; as for `O=C(O)CCC(F)(F)C(F)(F)C(F)(F)C(F)(F)C(F)(F)F`, “inactive”; as for `O=S(=O)(O)C(F)(F)C(F)(F)C(F)(F)C(F)(F)C(F)(F)C(F)(F)C(F)(F)C(F)(F)C(F)(F)C(F)(F)F`, “inactive”.
Take `O=P(O)(O)CCC(F)(F)C(F)(F)C(F)(F)C(F)(F)C(F)(F)C(F)(F)C(F)(F)C(F)(F)F`: the result was inactive.
With `CN(Cc1cnc2nc(N)nc(N)c2n1)c1ccc(C(=O)N[C@@H](CCC(=O)O)C(=O)O)cc1`, the outcome was inactive.
